This is an account of results in PubChem BioAssay (NCATS).

Assay [1] addresses ATP-dependent 6-phosphofructokinase (Trypanosoma brucei brucei) (UniProt O15648). Nature of the assay: qHTS Assay to Find Inhibitors of T. brucei phosphofructokinase: hit validation (AID 492961). Further: potency means the concentration at half of the fitted maximal effect. In a few lines: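 Inhibition of parasite PFK is measured as reduced ADP formation, quantified via luciferase after ATP depletion. Assay used 0.1 mM ATP, 0.5 mM F6P, 1.25 nM enzyme, 45 min incubation.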

Assay [2] concerns the target Ubiquitin carboxyl-terminal hydrolase 1 (Homo sapiens) (UniProt O94782). Nature of the assay: Inhibitors of USP1/UAF1: Pilot qHTS (AID 504865). Further: nearly all actives have a fitted effect of over 35% in size. Further: potency means the concentration at half of the fitted maximal effect. In short, it runs like this: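 USP1/UAF1 complex at 1 nM preincubated 15 min at room temperature with compound, then Ub-Rho substrate added at 150 nM final. Fluorescence (480/540 nm) read kinetically in 50 mM HEPES pH 7.8, 0.5 mM EDTA, 1 mM TCEP, 0.1 mg/ml BSA, 0.01% Tween-20.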

For assay [3], the target named is Chromobox protein homolog 1 (Homo sapiens) (UniProt P83916). Nature of the assay: qHTS Validation Assay for Inhibitors of HP1-beta Chromodomain Interactions with Methylated Histone Tails (AID 488953).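 Further: loss of AlphaScreen luminescence from HP1-beta binding biotinylated H3K9me3 peptide; series mostly up to about 110 µM; on the % scale 0 is the no-effect control and ±100 the full control effect; nearly all actives have a fitted effect of over 50% in size.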 In short, it runs like this:
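AlphaScreen proximity signal from streptavidin donor and nickel chelate acceptor beads (final 10 ug/mL) after 30 min dark incubation. Compounds had 30 min at room temperature with preformed complex of 50 nM HP1-beta and 50 nM b-H3(1-18)K9me3 in PBS pH 7.4 with 0.01% Tween-20.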
On the technique in general: qHTS replaces the single test concentration by a dilution series.

In assay [4] the target is Methanococcus maripaludis chaperonin (MmCpn) (UniProt Q6LX38). Nature of the assay: High-Throughput Screening for Modulators of Cytosolic Chaperonin Activity: MmCpn Primary Screen (AID 488978).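 Further: 50 nM MmCpn enzyme hydrolysing 30 µM ATP at 37 °C; 0% is about no effect.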 In short, it runs like this: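 MmCpn at 50 nM final was preincubated 5 min at RT with compound. ATP was then added at 30 uM final for 10 min at 37 C. ADP formed was detected by Transcreener HTRF (665/590 nm).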

For assay [5], the target named is Transient receptor potential cation channel subfamily V member 1 (Homo sapiens) (UniProt Q8NER1). Nature of the assay: HTS Assay for Compounds that Act as Enhancers of the Vanilloid Receptor 1 (AID 488979). Further: 0% is about no effect. In short, it runs like this:
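TRPV1 cells loaded with Fluo-8 calcium dye; compound added and Ca2+ signal (ex 480/em 520 nm) followed 3 min, then capsaicin at EC20 added and read 2 more min to detect enhancement.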

Assay [6] concerns the target D(1A) dopamine receptor (Homo sapiens) (UniProt P21728). As to the kind of experiment: HTS Assay for Allosteric Agonists of the Human D1 Dopamine Receptor: Primary Screen for Agonists (AID 488981). Further: 0% is about no effect. In short, it runs like this:
(§1)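 Tetracycline-induced HEK293 Trex D1 cells with forced coupling to calcium, loaded with no-wash calcium dye; kinetic fluorescence read 180 s after compound addition for agonism, then a further 180 s after an EC20 dopamine challenge for potentiation.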

The target is the same in assay [7]. As to the kind of experiment: HTS Assay for Allosteric Agonists of the Human D1 Dopamine Receptor: Primary Screen for Potentiators (AID 488982). Further: 0% is about no effect. In a few lines: as §1
For assay [8] the target is unchanged. As to the kind of experiment: HTS Assay for Allosteric Agonists of the Human D1 Dopamine Receptor: Primary Screen for Antagonists (AID 488983).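 Further: calcium flux response to an EC80 dopamine challenge measured with no-wash dye; nearly all actives have a fitted effect of over 65% in size.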 Further: potency means the concentration at half of the fitted maximal effect. In a few lines: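 Calcium-flux read-out in inducible HEK293 T-REx cells expressing D1, dye-loaded 30–90 min at room temperature. Kinetic reads: 180 s after compound (agonist phase), then 180 s after an EC80 dopamine challenge.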

The nature of assay [9]: Validation screen for small molecules that induce genotoxicity in human embryonic kidney (HEK293T) cells expressing luciferase-tagged ELG1 (AID 493106). Further: 0% is about no effect. In a few lines:
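ELG1-luciferase reporter readout (ONE-Glo, 30 min, room temperature) after 16 hr compound treatment at 37 °C of HEK293T cells at 2,000 per well. Rising luminescence flags genotoxic stress.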

Assay [10] addresses ATPase family AAA domain-containing protein 5 (Homo sapiens) (UniProt Q96QE3). Nature of the assay: Validation screen for small molecules that inhibit ELG1-dependent DNA repair in human embryonic kidney (HEK293T) cells expressing luciferase-tagged ELG1 (AID 493107).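 Further: series mostly up to about 46 µM; on the % scale 0 is the no-effect control and ±100 the full control effect; inhibitors lower the ELG1-luciferase luminescence signal; nearly all actives have a fitted effect of over 70% in size.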 In a few lines: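 Luciferase read-out, ONE-Glo, 30 min at room temperature, follows 16 h co-exposure at 37 C of compound and the DNA-damaging agent 5-fluorouridine. Cells: HEK293T with ELG1-luciferase fusion, 2,000 per well, DMSO as vehicle.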

Assay [11] is described as follows: Nrf2 qHTS screen for inhibitors: Validation (AID 493153; active means well fitted inhibition curve with a large enough effect in the main read-out, with a control signal flat, not every such curve was filed as active). Conditions: viability change: measured here: cytotoxicity max response. In a few lines:
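Concentration-response on A549 ARE_Fluc reporter cells exposed 18-24 h at 37 C, 5% CO2. Cytotoxicity read first by CellTiter-Fluor fluorescence (Ex 405/Em 525), then Nrf2 inhibition by BugLite luminescence after 15 min.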

A short description of assay [12]: qHTS for Inhibitors of Cell Surface uPA Generation: Validation Assay (AID 493164).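 Further: RAW 264.7 macrophage cells exposed to compound for 18 h; 0% is about no effect.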 In a few lines: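 ATP-Lite luminescence read-out: ATP remains high when uPA activity-dependent LF translocation into the cytoplasm is blocked. RAW 264.7 cells, 18 h compound exposure at 37 C; 7-point titration, 2.45 nM to 38.3 uM final.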
Assay [13] addresses Galactokinase (Homo sapiens) (UniProt P51570). As to the kind of experiment: qHTS Validation Assay for Inhibitors of Human Galactokinase (GALK) (AID 493189). Further: 0% is about no effect. In short, it runs like this: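 GALK (5 nM) with 35 uM ATP and 100 uM galactose in HEPES pH 8.0 with MgCl2, NaCl, DTT and BSA. Reaction ran 1 h at room temperature. Residual ATP read by Kinase-Glo Plus luminescence.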
Assay [14] in a line: Validation screen for small molecules that induce DNA re-replication in SW480 colon adenocarcinoma cells (AID 504364). Further: 0% is about no effect. In a few lines:
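Image-based DNA content read-out: Hoechst stain 40 min, total nuclear fluorescence intensity (ex 405 nm, em 500-530 nm) after 48 h compound exposure of 250 SW480 cells/well at 37 C, 5% CO2, versus DMSO vehicle.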

Assay [15] deals with Peptidyl-prolyl cis-trans isomerase NIMA-interacting 1 (Homo sapiens) (UniProt Q13526). As to the kind of experiment: qHTS Validation Assay to Find Inhibitors of Pin1 (AID 504536; active means well fitted inhibition curve with a large enough effect in the polarisation, with a control signal flat, not every such curve was filed as active; the % refers to the polarisation;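 further: 0% = full Pin1 enzyme wells and -100% = no-enzyme wells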). In a few lines:
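Fluorescence polarization competition: compounds (titration) displace HiFluor-488-labeled Pin1-1b peptide from Pin1 (0.3 uM final) in pH 7.5 HEPES buffer with DTT, 10 min at room temperature; %Activity normalized to no-enzyme wells, curves fitted.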

Assay [16] has as its target Phosphoglycerate kinase, glycosomal (Trypanosoma brucei brucei) (UniProt P07378). Nature of the assay: qHTS Validation Assay to Find Inhibitors of Phosphoglycerate Kinase (AID 504547).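 Further: control wells lack PGK and mark full inhibition.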 In a few lines:
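Compounds are pinned into the substrate/PGK mixture, and GAPDH (100nM final) is added to start the reaction by producing 1,3-BPG. After 60 minutes at room temperature, Kinase-Glo Plus is added and luminescence is measured 10 minutes later.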

Assay [17] addresses phosphoglycerate mutase (Leishmania major) (UniProt Q4Q090). As to the kind of experiment: qHTS Validation Assay to Find Inhibitors of Phosphoglycerate Mutase (AID 504548).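 Further: end-point luminescence from Kinase-GloPlus after the PGAM reaction; series mostly up to about 58 µM; on the % scale 0 is the no-effect control and ±100 the full control effect.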 In a few lines:
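L. major PGAM (1.25nM final) was added to substrate buffer and pinned compound, incubated 45 minutes at room temperature, then Kinase-GloPlus added; luminescence read after 10 minutes. Buffer: 100 mM TEA pH 7.6, 5 mM MgCl2, 0.01% Tween-20.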

A short description of assay [18]: Inducers of the Endoplasmic Reticulum Stress Response (ERSR) in human glioma: Validation (AID 504836). Further: 0% is about no effect. In a few lines: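 Stably transfected U87-MG glioma cells carrying a GRP78-based luciferase sensor; 16 h compound incubation. Luminescence end-point read 10 min after Bright-Glo addition at room temperature.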
In assay [19] the target is Thyrotropin receptor (Homo sapiens) (UniProt P16473). As to the kind of experiment: qHTS Assay for Antagonists of the Thyroid Stimulating Hormone Receptor (AID 488980). Further: series mostly up to about 58 µM; 0% is about no effect. In short, it runs like this: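 TSHR-transfected HEK293 cells (2000/well) in HEPES-buffered HBSS with 70 uM RO 20-1724 were stimulated with 4 nM TSH (EC80, final) in the presence of compound. cAMP was measured by HTRF competition after lysis and 30 min at RT.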

In assay [20] the target is Thyrotropin-releasing hormone receptor (Homo sapiens) (UniProt P34981). As to the kind of experiment: qHTS for Small Molecule Agonists and Allosteric Enhancers of Human TRH Receptor: Validation Screen for Agonists (AID 493127;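 active means calcium activation more than 3 SD above the typical response in the agonist read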;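 further: intracellular calcium rise by fluo-8 fluorescence before TRH EC20 addition; 0% is about no effect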). To be noted: TRH receptor agonist cell assay; at 2 µM; stronger effect = higher value. In a few lines:
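Compound-evoked intracellular calcium release in fluo-8-loaded TRHR cells, read kinetically on FDSS (Ex 480/Em 530, 1 s/cycle) after 23 nL pintool transfer. Agonist phase preceded 10 nM TRH EC20 addition.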

Results filed as inconclusive are left out. The source made the active and inactive calls. Unless noted, the call rests on the fitted dose curve; in most records, active means well fitted curve in the direction sought with a large enough effect; inconclusive means small, poorly fitted or top-dose-only effect, or another doubt; inactive means no such curve, though single readings can be large; an effect the other way counts as inactive or inconclusive.

Chain of Transient receptor potential cation channel subfamily V member 1 (Homo sapiens) (Q8NER1 whole entry, looked up): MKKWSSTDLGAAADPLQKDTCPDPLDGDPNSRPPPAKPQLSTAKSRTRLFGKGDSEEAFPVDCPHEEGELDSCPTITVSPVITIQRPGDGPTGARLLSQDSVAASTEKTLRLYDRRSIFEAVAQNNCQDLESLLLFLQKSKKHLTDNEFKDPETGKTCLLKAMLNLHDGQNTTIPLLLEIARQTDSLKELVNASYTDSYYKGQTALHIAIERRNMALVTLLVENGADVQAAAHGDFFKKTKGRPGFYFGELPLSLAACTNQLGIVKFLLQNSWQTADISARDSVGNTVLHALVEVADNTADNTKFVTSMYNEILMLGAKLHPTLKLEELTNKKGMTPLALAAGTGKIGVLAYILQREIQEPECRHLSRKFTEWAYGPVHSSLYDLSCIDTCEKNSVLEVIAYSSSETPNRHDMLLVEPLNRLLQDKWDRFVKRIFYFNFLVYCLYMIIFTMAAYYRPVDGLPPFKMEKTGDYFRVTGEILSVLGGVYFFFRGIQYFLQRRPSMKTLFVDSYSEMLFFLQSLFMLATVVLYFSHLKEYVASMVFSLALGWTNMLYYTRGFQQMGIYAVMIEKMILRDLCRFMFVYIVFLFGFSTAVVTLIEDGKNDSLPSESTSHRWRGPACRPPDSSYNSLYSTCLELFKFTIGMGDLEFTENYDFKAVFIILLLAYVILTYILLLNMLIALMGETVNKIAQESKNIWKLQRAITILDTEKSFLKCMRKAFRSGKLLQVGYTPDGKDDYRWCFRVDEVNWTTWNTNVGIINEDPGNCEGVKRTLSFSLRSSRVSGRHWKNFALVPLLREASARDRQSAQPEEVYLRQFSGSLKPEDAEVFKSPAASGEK
Chain of Ubiquitin carboxyl-terminal hydrolase 1 (Homo sapiens) (O94782 whole entry, looked up): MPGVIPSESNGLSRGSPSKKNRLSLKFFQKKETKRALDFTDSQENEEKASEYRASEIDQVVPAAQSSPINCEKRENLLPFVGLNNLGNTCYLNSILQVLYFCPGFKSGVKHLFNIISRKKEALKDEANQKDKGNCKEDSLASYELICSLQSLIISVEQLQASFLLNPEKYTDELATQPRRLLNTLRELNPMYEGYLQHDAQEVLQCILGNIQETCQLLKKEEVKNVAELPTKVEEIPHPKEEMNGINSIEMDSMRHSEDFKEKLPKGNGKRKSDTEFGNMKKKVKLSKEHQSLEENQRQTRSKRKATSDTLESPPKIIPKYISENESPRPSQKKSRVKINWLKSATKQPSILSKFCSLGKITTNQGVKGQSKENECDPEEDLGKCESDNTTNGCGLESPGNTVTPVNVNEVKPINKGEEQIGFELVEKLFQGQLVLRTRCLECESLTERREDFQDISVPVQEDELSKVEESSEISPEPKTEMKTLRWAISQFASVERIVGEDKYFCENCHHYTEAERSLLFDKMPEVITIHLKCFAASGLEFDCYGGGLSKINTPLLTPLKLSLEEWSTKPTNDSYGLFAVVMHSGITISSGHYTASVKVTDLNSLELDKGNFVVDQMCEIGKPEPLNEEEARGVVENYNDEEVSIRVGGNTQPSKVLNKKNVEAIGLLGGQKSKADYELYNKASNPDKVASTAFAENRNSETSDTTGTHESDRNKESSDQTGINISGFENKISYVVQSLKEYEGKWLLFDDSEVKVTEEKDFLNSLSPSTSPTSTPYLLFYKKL
Chain of Chromobox protein homolog 1 (Homo sapiens) (P83916 whole entry, looked up): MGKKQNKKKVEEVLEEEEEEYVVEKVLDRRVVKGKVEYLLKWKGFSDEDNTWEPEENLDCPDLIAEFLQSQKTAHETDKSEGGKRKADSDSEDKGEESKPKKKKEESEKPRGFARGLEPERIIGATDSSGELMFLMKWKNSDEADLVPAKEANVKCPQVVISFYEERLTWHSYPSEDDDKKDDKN
Chain of Galactokinase (Homo sapiens) (P51570 whole entry, looked up): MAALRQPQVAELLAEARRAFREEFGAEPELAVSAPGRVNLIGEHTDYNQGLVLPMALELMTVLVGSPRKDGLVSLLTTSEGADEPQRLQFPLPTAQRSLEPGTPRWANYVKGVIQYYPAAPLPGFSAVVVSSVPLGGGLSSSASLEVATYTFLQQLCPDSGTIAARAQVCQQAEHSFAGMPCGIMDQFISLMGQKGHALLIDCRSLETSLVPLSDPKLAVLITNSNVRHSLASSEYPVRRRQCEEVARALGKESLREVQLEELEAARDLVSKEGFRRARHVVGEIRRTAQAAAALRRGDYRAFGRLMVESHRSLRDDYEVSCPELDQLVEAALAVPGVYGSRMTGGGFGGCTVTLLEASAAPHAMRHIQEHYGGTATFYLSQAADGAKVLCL
Chain of ATP-dependent 6-phosphofructokinase (Trypanosoma brucei brucei) (O15648 whole entry, looked up): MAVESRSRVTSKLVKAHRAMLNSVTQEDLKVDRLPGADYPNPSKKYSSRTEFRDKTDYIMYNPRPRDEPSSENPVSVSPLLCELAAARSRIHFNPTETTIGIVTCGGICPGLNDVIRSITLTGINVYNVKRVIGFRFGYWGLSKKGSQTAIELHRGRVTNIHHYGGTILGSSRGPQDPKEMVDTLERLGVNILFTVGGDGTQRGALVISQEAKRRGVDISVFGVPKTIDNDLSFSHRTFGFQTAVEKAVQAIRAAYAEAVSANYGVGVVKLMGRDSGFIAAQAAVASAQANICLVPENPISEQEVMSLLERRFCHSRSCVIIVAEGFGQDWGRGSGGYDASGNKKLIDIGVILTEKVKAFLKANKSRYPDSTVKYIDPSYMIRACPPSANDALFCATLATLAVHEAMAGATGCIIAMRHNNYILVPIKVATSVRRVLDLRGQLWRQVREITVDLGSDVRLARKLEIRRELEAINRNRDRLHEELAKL
Chain of D(1A) dopamine receptor (Homo sapiens) (P21728 whole entry, looked up): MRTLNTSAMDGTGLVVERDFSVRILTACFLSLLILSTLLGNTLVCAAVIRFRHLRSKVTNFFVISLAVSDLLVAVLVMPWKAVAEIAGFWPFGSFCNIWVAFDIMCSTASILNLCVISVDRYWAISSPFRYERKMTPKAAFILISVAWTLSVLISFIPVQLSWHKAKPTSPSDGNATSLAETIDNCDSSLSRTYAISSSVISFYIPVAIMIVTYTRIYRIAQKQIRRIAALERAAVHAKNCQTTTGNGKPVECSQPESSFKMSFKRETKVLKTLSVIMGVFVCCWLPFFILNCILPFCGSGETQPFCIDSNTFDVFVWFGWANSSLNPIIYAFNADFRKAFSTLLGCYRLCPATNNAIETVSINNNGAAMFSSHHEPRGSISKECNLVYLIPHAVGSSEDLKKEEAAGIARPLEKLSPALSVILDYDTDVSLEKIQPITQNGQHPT
Chain of Phosphoglycerate kinase, glycosomal (Trypanosoma brucei brucei) (P07378 whole entry, looked up): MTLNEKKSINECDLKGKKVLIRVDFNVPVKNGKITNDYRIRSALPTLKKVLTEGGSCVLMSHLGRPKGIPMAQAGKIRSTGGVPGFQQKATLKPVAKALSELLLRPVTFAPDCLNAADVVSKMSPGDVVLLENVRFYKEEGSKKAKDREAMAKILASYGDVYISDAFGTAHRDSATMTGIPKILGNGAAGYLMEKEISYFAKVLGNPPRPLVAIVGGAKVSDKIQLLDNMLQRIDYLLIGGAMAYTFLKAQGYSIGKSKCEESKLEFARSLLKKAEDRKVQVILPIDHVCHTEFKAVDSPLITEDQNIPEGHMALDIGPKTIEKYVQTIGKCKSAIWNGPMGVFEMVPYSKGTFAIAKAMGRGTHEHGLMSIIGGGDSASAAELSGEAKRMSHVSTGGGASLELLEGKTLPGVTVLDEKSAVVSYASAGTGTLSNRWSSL
Chain of Methanococcus maripaludis chaperonin (MmCpn) (Q6LX38 1-543): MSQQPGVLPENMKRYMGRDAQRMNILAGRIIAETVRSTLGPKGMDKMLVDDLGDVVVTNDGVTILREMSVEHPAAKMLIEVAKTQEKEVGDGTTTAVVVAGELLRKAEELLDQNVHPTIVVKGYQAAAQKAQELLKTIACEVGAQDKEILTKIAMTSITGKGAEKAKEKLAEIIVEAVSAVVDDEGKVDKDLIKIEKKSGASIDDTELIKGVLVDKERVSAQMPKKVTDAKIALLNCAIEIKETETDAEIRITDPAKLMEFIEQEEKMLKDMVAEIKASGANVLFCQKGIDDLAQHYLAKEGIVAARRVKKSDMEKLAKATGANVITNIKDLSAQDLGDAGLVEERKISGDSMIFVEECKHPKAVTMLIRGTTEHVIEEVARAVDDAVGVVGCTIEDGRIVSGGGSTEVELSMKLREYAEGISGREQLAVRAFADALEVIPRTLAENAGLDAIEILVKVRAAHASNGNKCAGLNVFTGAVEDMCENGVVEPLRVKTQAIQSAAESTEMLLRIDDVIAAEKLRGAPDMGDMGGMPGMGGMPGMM
Chain of phosphoglycerate mutase (Leishmania major) (Q4Q090 1-553): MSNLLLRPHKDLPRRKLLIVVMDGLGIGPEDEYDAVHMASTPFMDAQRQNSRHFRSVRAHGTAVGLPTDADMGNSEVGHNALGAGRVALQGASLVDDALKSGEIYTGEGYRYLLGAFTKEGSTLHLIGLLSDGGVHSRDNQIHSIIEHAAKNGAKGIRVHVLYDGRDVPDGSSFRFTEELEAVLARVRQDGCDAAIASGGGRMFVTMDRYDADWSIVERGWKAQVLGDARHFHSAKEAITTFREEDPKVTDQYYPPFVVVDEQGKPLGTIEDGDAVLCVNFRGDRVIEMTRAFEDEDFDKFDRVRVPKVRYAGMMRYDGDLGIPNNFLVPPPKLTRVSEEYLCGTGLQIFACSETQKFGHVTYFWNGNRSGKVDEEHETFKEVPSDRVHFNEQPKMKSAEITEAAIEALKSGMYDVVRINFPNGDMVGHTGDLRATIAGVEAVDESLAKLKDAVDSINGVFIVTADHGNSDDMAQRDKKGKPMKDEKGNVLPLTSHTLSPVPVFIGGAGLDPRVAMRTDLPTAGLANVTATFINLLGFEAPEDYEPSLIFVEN
Chain of Peptidyl-prolyl cis-trans isomerase NIMA-interacting 1 (Homo sapiens) (Q13526 whole entry, looked up): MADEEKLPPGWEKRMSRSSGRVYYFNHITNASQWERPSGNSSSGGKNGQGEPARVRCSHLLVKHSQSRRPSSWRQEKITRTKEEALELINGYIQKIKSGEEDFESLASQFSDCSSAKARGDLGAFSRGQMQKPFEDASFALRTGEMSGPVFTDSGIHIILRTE

`O=C1NCN(c2ccccc2)C12CCN(CCCOc1ccc(F)cc1)CC2`: the Potency entry in assay [1] and in assay [2] was “inactive” in each case.
On to `CCN(Cc1ccc(Cl)nc1)/C(=C/[N+](=O)[O-])NC`, for which the Potency result in assay [1] and in assay [2] was “inactive” throughout.
Take `C[C@H]1C(=O)O[C@@H]2CCN3CC=C(COC(=O)[C@](C)(O)[C@]1(C)O)[C@H]23`: the Potency entry in assay [1] and in assay [2] was “inactive” in each case.
For `CCNC(=O)NCc1cccc(Cl)c1`, the Potency in assay [1] is 15.8 µM (active).
`c1cc2c(c(N3CCNCC3)c1)OCCO2`: the Potency entry in [1] and in [2] was “inactive” throughout.
As to `O=C(CCCN1CCC(n2c(=O)[nH]c3ccccc32)CC1)c1ccc(F)cc1`, the Potency result in assay [1] and in assay [2] was “inactive” each time.
In the case of `COC(=O)C1=CCCN(C)C1`, the Potency result in [3], in [7], in assay [8], in [10] and in assay [2] was “inactive” each time. The compound was called inactive in [4], in assay [5], in [6], in assay [9], in [11] and in assay [12]. Besides, the result in assay [13], in assay [14], in assay [15], in assay [16], in assay [17] and in assay [18] was inactive. Besides, in [11], the viability change was -1.14%.
Turning to `NC(N)=NCCC[C@H](N)C(=O)O`, the Potency result in assay [3] was “inactive”. For the same compound, the result in [18] was inactive.
Consider `Cc1c(Cl)c(=O)oc2cc(OP(=O)(OCCCl)OCCCl)ccc12`, for which the Potency entry in [1] and in assay [2] was “inactive” in each case.
Regarding `CNC(=O)Oc1cccc2ccccc12`, the Potency entry in assay [1] and in assay [2] was “inactive” each time.
For the compound `O=c1n(Cl)c(=O)n(Cl)c(=O)n1Cl`, the Potency result in assay [1] and in [2] was “inactive” each time.
For the compound `COP(=O)(OC)OC=C(Cl)Cl`, the Potency result in assay [1] and in assay [2] was “inactive” each time.
Turning to `OC(c1ccccc1)(c1ccccc1)C1CCNCC1`, the Potency entry in assay [1] and in assay [2] was “inactive” throughout.
As for `Clc1ccc(CO/N=C(\Cn2ccnc2)c2ccc(Cl)cc2Cl)c(Cl)c1`, in assay [1], the Potency result was “inactive”.
In the case of `CN1C[C@H](C(=O)N[C@]2(C)O[C@@]3(O)[C@@H]4CCCN4C(=O)[C@H](Cc4ccccc4)N3C2=O)C[C@@H]2c3cccc4[nH]cc(c34)C[C@H]21`, the Potency result in [7] and in assay [2] was “inactive” each time. For the same compound, the Potency in assay [8] was 8.91 µM (active). Further, the call in [18] was inactive.
For `O=C1CC2(CCCC2)CC(=O)N1CCCCN1CCN(c2ncccn2)CC1`, the Potency result in [3] is “inactive”. Further, the compound was classed as inactive in assay [18].
As for `CC(N)C(=O)OC(C)(C)Cc1ccc(Cl)cc1` (stereo not given), the outcome in assay [5], in assay [19], in assay [13], in assay [14] and in assay [18] was inactive.
Take `NC(=O)CN1CCCC1=O`: the Potency entry in assay [3], in [7], in [8], in assay [1], in assay [10] and in [2] was “inactive” in each case. For the same compound, the compound was called inactive in assay [4], in [5], in assay [6], in assay [9], in assay [11] and in assay [12]. Besides, the outcome in assay [13], in assay [14], in assay [15], in assay [16], in [17] and in assay [18] was inactive. The activation in [20] was -0.312% (inactive). Further, the viability change in assay [11] was -6.84%.
For `CC[n+]1c(-c2ccccc2)c2cc(N)ccc2c2ccc(N)cc21`, the Potency entry in assay [1] is “inactive”. Besides, the Potency in [2] was 39.8 µM (active).
